This is an account of results in ChEMBL document CHEMBL1961873, “Compounds: GSK PKIS; Assays: Nanosyn kinase panel” (2012).

Molecules are shown by their SMILES. “And” between values parts separate entries of the source, which are not always exact repeats. Equal entries are not always repeated.

The first experiment deals with Protein-tyrosine kinase 2-beta (Homo sapiens) (UniProt Q14289). As to conditions: at 0.1 µM.
Sequence of Protein-tyrosine kinase 2-beta (Homo sapiens) (Q14289 whole entry, looked up): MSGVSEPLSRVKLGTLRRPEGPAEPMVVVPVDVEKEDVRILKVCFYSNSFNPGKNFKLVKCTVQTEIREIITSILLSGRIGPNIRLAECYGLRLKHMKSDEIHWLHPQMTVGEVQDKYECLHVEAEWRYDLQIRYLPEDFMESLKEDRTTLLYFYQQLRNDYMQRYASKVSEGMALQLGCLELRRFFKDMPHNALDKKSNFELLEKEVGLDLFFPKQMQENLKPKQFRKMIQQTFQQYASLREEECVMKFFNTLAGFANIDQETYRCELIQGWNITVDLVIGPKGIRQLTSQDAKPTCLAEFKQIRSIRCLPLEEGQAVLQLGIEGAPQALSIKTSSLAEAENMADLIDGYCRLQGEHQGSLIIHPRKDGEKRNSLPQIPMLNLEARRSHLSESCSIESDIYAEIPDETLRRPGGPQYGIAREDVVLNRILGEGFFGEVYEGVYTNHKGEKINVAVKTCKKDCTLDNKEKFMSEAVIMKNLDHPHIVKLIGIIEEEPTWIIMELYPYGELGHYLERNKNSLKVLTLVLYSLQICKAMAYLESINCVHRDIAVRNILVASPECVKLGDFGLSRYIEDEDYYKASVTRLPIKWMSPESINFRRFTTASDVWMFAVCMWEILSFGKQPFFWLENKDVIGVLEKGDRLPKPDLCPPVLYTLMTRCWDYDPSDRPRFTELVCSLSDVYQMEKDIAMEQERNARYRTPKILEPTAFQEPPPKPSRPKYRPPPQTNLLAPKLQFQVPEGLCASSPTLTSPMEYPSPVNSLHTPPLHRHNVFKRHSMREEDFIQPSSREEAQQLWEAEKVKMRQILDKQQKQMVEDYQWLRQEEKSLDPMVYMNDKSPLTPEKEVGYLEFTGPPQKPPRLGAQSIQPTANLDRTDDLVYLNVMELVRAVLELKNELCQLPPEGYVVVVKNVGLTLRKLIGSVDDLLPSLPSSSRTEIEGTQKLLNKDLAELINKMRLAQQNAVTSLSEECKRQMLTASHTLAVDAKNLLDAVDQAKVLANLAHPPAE
For `COc1ccc(Nc2ncc(-c3ccccc3)o2)cc1OC`, the inhibition is -5.6%.

Take `CCS(=O)(=O)c1ccc(OC)c(Nc2ncc(-c3cccc(C(C)=O)c3)o2)c1`: the inhibition worked out at 5.43%.

For `CS(=O)(=O)Nc1ccc(-c2ccc3c(NC(=O)C4CC4)n[nH]c3c2)cc1`, the inhibition worked out at 9.87%.

For `CS(=O)(=O)CCNCc1ccoc1-c1ccc2ncnc(Nc3ccc(OCc4ccccc4)cc3)c2c1`, the inhibition stood at 0.12%.

With `NS(=O)(=O)c1ccc(N/N=C2\C(=O)Nc3ccc(C(=O)NCc4ccncc4)cc32)cc1`, the inhibition amounted to 3.79%.

On to `CN1CCC(C(=O)Nc2n[nH]c3nc(-c4ccc(O)cc4)c(Br)cc23)CC1`, for which the inhibition was 10.8% and -4.15%.

For `CN1CCN(Cc2ccc(-c3cc4ncnc(Nc5ccc(OCc6cccc(F)c6)c(Cl)c5)c4s3)o2)CC1`, the inhibition is 8.63% and 10.6%.

For `COc1cc2c(cc1Nc1nc(Nc3cccc(F)c3C(N)=O)c3cc[nH]c3n1)N(C(=O)CN1CCN(C(C)C)CC1)CC2`, the inhibition was 57.7%.

On to `COc1cccc(-n2ncc3c(N/N=C/c4ccc(C(=O)NCCN(C)C)cc4)ncnc32)c1`, for which the inhibition is 5.72%.

In the case of `CN(c1ccc(NC(=O)NCCN2CCOCC2)cc1)c1ccnc(Nc2ccc(CS(C)(=O)=O)cc2)n1`, the inhibition is 11.2%.

Take `Cc1nnc(-c2cccc(-c3ccc(C(=O)NCC4CC4)cc3)c2)o1`: the inhibition was 12.3%.

Take `Cc1cc(O)cc(C)c1/C=C/c1cncc(C(N)=O)c1`: the inhibition was determined as 8.94%.

Turning to `FC(F)(F)CNc1nccc(-c2cnn3ncccc23)n1`, the inhibition was -0.29%.

`NC(=O)c1ccc2c(-c3ccnc(NCCCO)n3)c(-c3ccc(F)cc3)nn2c1`: the inhibition was determined as 17.1%.

On to `COc1ccc2ncn(-c3cc(O[C@H](C)c4ccccc4C(F)(F)F)c(C(N)=O)s3)c2c1`, for which the inhibition is -4.13%.

In the case of `COc1cc(Nc2ncc(-c3ccccc3)o2)cc(OC)c1`, the inhibition came to 6.76%.

As to `Fc1ccc(Nc2nccc(-c3c(-c4ccc(C(F)(F)F)cc4)nn4ncccc34)n2)cc1F`, the inhibition is 4.12%.

As for `COc1cc(N2CCN(C(C)C)CC2)ccc1Nc1nc(Nc2cccc(F)c2C(=O)O)c2cc[nH]c2n1`, the inhibition is 90.6%.

`CC1(C)CC(n2cnc(-c3ccc(F)cc3)c2-c2ccnc(N)n2)CC(C)(C)N1`: the inhibition stood at 4.26%.

On to `COc1cccc(Nc2nccc(-c3cnn4ncccc34)n2)c1`, for which the inhibition came out at 28.5%.

With `COc1ccc(-c2nn3ncccc3c2-c2ccnc(Nc3ccc(F)c(F)c3)n2)cc1`, the inhibition was determined as 6.54%.

As to `CNC(=O)c1cncc(/C=C/c2ccccc2C)c1`, the inhibition is 5.28%.

Regarding `Cn1c(-c2nonc2N)nc2cnccc21`, the inhibition worked out at 8.49%.

For `Nc1ncnc2occ(-c3ccc(NC(=O)Nc4cc(C(F)(F)F)ccc4F)cc3)c12`, the inhibition was 4.45% and -2.3%.

Turning to `CCOc1ccc2c(-c3ccnc(Nc4cc(OC)cc(C(F)(F)F)c4)n3)cnn2n1`, the inhibition turned out to be 4.61%.

`O=C1Nc2ccccc2/C1=C1\CCc2cc(O)ccc21`: the inhibition is 18.3%.

With `O=C(O[C@H]1CN[C@H](C#Cc2cc3ncnc(Nc4ccc5c(ccn5Cc5cc(F)ccc5F)c4)c3s2)C1)N1CCOCC1`, the inhibition was 13.2%.

As for `CS(=O)(=O)CCNCc1ccc(-c2ccc3ncnc(Nc4ccc(OCc5cccc(C(F)(F)F)c5)cc4)c3c2)o1`, the inhibition came out at 1.85%.

In the case of `N#Cc1cccc(Nc2ncc(-c3ccccc3)o2)c1`, the inhibition came to 1.87%.

For `N#Cc1ccc2c(-c3ccnc(NC4CC4)n3)c(-c3ccc(F)cc3)nn2c1`, the inhibition was -1.69%.

Take `CNC(=O)c1sc(-n2cnc3cc(OC)c(OC)cc32)cc1OCc1ccccc1C(F)(F)F`: the inhibition was -3.85%.

A further experiment shares this target. As to conditions: at 1 µM.
Turning to `COc1ccc(Nc2ncc(-c3ccccc3)o2)cc1OC`, the inhibition stood at 1.04%.

As to `CCS(=O)(=O)c1ccc(OC)c(Nc2ncc(-c3cccc(C(C)=O)c3)o2)c1`, the inhibition was determined as 8.24%.

In the case of `CS(=O)(=O)Nc1ccc(-c2ccc3c(NC(=O)C4CC4)n[nH]c3c2)cc1`, the inhibition was 8.59%.

With `CS(=O)(=O)CCNCc1ccoc1-c1ccc2ncnc(Nc3ccc(OCc4ccccc4)cc3)c2c1`, the inhibition was found to be 1.57%.

For the compound `NS(=O)(=O)c1ccc(N/N=C2\C(=O)Nc3ccc(C(=O)NCc4ccncc4)cc32)cc1`, the inhibition was determined as 8.61%.

Turning to `CN1CCC(C(=O)Nc2n[nH]c3nc(-c4ccc(O)cc4)c(Br)cc23)CC1`, the inhibition is 12.9% and 6.02%.

For the compound `CN1CCN(Cc2ccc(-c3cc4ncnc(Nc5ccc(OCc6cccc(F)c6)c(Cl)c5)c4s3)o2)CC1`, the inhibition was 8.03% and 19.6%.

Consider `COc1cc2c(cc1Nc1nc(Nc3cccc(F)c3C(N)=O)c3cc[nH]c3n1)N(C(=O)CN1CCN(C(C)C)CC1)CC2`, for which the inhibition is 93.4%.

As for `COc1cccc(-n2ncc3c(N/N=C/c4ccc(C(=O)NCCN(C)C)cc4)ncnc32)c1`, the inhibition is 12.1%.

In the case of `CN(c1ccc(NC(=O)NCCN2CCOCC2)cc1)c1ccnc(Nc2ccc(CS(C)(=O)=O)cc2)n1`, the inhibition worked out at 57.8%.

For the compound `Cc1nnc(-c2cccc(-c3ccc(C(=O)NCC4CC4)cc3)c2)o1`, the inhibition was found to be 9.85%.

For the compound `Cc1cc(O)cc(C)c1/C=C/c1cncc(C(N)=O)c1`, the inhibition worked out at 8.75%.

On to `FC(F)(F)CNc1nccc(-c2cnn3ncccc23)n1`, for which the inhibition was 2.94%.

As to `NC(=O)c1ccc2c(-c3ccnc(NCCCO)n3)c(-c3ccc(F)cc3)nn2c1`, the inhibition came out at 12.2%.

For the compound `COc1ccc2ncn(-c3cc(O[C@H](C)c4ccccc4C(F)(F)F)c(C(N)=O)s3)c2c1`, the inhibition was -9.62%.

On to `COc1cc(Nc2ncc(-c3ccccc3)o2)cc(OC)c1`, for which the inhibition is 9.54%.

Consider `Fc1ccc(Nc2nccc(-c3c(-c4ccc(C(F)(F)F)cc4)nn4ncccc34)n2)cc1F`, for which the inhibition was 9.36%.

Consider `COc1cc(N2CCN(C(C)C)CC2)ccc1Nc1nc(Nc2cccc(F)c2C(=O)O)c2cc[nH]c2n1`, for which the inhibition is 96.4%.

`CC1(C)CC(n2cnc(-c3ccc(F)cc3)c2-c2ccnc(N)n2)CC(C)(C)N1`: the inhibition was 3.23%.

As for `COc1cccc(Nc2nccc(-c3cnn4ncccc34)n2)c1`, the inhibition is 86.6%.

For `COc1ccc(-c2nn3ncccc3c2-c2ccnc(Nc3ccc(F)c(F)c3)n2)cc1`, the inhibition was determined as 17.9%.

In the case of `CNC(=O)c1cncc(/C=C/c2ccccc2C)c1`, the inhibition was 5.23%.

As for `Cn1c(-c2nonc2N)nc2cnccc21`, the inhibition was found to be 4.49%.

Consider `CCOc1ccc2c(-c3ccnc(Nc4cc(OC)cc(C(F)(F)F)c4)n3)cnn2n1`, for which the inhibition came to 21.2%.

With `O=C1Nc2ccccc2/C1=C1\CCc2cc(O)ccc21`, the inhibition was 44%.

Take `O=C(O[C@H]1CN[C@H](C#Cc2cc3ncnc(Nc4ccc5c(ccn5Cc5cc(F)ccc5F)c4)c3s2)C1)N1CCOCC1`: the inhibition was found to be 5.45%.

Consider `CS(=O)(=O)CCNCc1ccc(-c2ccc3ncnc(Nc4ccc(OCc5cccc(C(F)(F)F)c5)cc4)c3c2)o1`, for which the inhibition was 12.6%.

Take `N#Cc1cccc(Nc2ncc(-c3ccccc3)o2)c1`: the inhibition was 7.64%.

In the case of `N#Cc1ccc2c(-c3ccnc(NC4CC4)n3)c(-c3ccc(F)cc3)nn2c1`, the inhibition stood at 0.44%.

As to `CNC(=O)c1sc(-n2cnc3cc(OC)c(OC)cc32)cc1OCc1ccccc1C(F)(F)F`, the inhibition is 0.13%.
